Reference: PubChem BioAssay
Calls of active or inactive are those of the source.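 Rule for the calls, unless noted: active = compounds giving at least 50% inhibition in the cell-based MKP-3 phosphatase rescue imaging test; inactive = the rest.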

Assays:
[1] = inhibitors of TNFa-induced NFkB p65 translocation, primary screen, imaging, HUVEC, MLSMR starter and 10KST1 sets (AID 438;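 active = inhibition above 20% together with a positive visual image hit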;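 note: compound added about 3h40 before a 20 min TNFalpha stimulation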;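 for inhibition: signal is the nuclear over cytoplasmic p65 intensity ratio per well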); settings: HUVEC TNFa-induced p65 nuclear translocation; cell count: measured here: nuclei count (cytotoxicity indicator), at 2.08 µM unless noted; inhibition: at 2 µM, stronger effect = higher value unless noted
[2] = endothelial E-selectin expression blockers – imaging, HUVEC, immunofluorescence, MLSMR starter and 10KST1 sets, primary screen (AID 487;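 active = visually confirmed hit in the image check and inhibition above 20%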;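 for inhibition: signal is fraction of cell area covered by stained E-selectin grains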;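 for nuclei count: 100% = median nuclei count of all wells on the same plate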); settings: HUVEC TNFalpha-induced E-selectin immunofluorescence imaging, at 2 µM; inhibition: stronger effect = higher value; nuclei count: measured here: cell number, toxicity
[3] = Primary imaging screen for DUSP6 inhibitors that restore phospho-Erk in transfected HeLa cells, chemical complementation (AID 609); settings: HeLa MKP-3 transfected, phospho-Erk imaging KS statistic, at 10 µM;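 for inhibition: phospho-Erk level distribution per well compared with pooled transfected vehicle control wells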
[4] = target: Dual specificity protein phosphatase 6 (Homo sapiens) (UniProt Q16828); test: as above; settings: HeLa MKP-3 transfected, phospho-Erk imaging KS statistic, at 10 µM, stronger effect = higher value
[5] = target: Voltage-gated potassium channel subunit beta-2 (Rattus norvegicus) (UniProt P62483); test: inhibitors of rat Kvbeta2 reductase activity – biochemical, NADPH fluorescence, primary screen (AID 622;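 active = fluorescence slope higher than the sample average by over 3 SD, cut at about -0.22 in these data, passing the limit was not always enough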;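 note: slope of raw intensity against log time taken from 70 to 1610 s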); settings: recombinant KvBeta, 4-cyanobenzaldehyde reduction, at 10 µM, stronger effect = higher value
[6] = target: Voltage-gated potassium channel subunit beta-2 (Rattus norvegicus) (UniProt P62483); test: enhancers of rat Kvbeta2 NADPH turnover – biochemical, NADPH fluorescence, primary screen (AID 623;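 active = NADPH fluorescence slope more negative than the mean of all samples by about 3 SD, 99.7% confidence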;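 note: fluorescence intensity change per second fitted from 20 to 320 s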); settings: Recombinant KvBeta, NADPH fluorescence decrease slope, 10 min; at 10 µM; stronger effect = lower value
[7] = target: Alpha-2C adrenergic receptor (Homo sapiens) (UniProt P18825); test: compounds altering alpha2C-coupled GIRK flux – cell-based, HEK293 alpha2C/GIRK1/2, thallium flux, primary screen (AID 624;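 active = fluorescence slope after compound addition differing from the mean of all screened samples at 99.7% confidence, in either direction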;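 note: slope of fluorescence ratio to pre-addition baseline per second over 15 to 24 s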); settings: thallium flux BTC fluorescence, at 10 µM, actives lie on both sides
[8] = inhibitors of larval lipid processing in zebrafish, primary screen, whole organism, PED6 fluorescence, gall bladder and intestine (AID 686;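 active = a full or partial loss of lipid-probe fluorescence in the fish gall bladder, intestine or both, judged by eye; inactive = no fluorescence loss, or compound toxic to the fish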;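 note: larvae 5 to 7 days old with five fish per well; signal comes from phospholipase A2 cleavage of quenched PED6 carried via bile; overnight exposure to compound and PED6 before scoring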); settings: Zebrafish larvae PED6 lipid processing, fluorescence scoring
[9] = loss of swimming-algae plug formation – whole organism, Chlamydomonas reinhardtii, WT vs cilia-less mutant, absorbance, 96-well, primary screen (AID 463189;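 active = inhibition at or above 50% relative to wild type and mutant plate controls; inactive = inhibition below 50%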;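 note: 0% = wild type cc124 cells in DMSO and 100% = ciliumless bld1 mutant cells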); settings: Chlamydomonas reinhardtii gravitaxis, OD600 absorbance, 2 days; at 10 µM; stronger effect = higher value
[10] = target: Muscarinic acetylcholine receptor M4 (Homo sapiens) (UniProt P08173); test: M4-linked GIRK flux change, two-sided – cell-based, HEK293 M4/GIRK, thallium flux, BTC-AM, M4 allosteric agonist project, primary screen (AID 625;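 active = fluorescence slope after compound addition differing from the mean of all tested samples at 99.7% confidence, mostly higher but some lower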;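 note: thallium influx through GIRK channels coupled to M4 in HEK293 cells with BTC-AM dye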); settings: at 10 µM, actives lie on both sides
[11] = measured here: cell density z-score
[12] = measured here: nuclear c-Myc green intensity z-score
[13] = measured here: nuclear pErk red intensity z-score, stronger effect = higher value

Muscarinic acetylcholine receptor M4 (Homo sapiens), sequence (P08173 whole entry, looked up): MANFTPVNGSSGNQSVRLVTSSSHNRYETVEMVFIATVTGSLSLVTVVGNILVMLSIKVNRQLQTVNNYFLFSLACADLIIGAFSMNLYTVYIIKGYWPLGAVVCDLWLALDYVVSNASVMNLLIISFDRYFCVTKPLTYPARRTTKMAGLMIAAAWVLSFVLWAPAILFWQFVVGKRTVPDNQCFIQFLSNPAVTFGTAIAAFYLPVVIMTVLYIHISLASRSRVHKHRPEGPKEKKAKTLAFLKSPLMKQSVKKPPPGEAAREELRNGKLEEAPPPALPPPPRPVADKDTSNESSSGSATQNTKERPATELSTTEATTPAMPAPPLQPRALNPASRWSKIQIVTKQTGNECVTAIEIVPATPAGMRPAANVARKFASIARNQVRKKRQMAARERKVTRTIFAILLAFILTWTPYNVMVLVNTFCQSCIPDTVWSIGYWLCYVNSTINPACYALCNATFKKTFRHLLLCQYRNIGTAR
Dual specificity protein phosphatase 6 (Homo sapiens), sequence (Q16828 whole entry, looked up): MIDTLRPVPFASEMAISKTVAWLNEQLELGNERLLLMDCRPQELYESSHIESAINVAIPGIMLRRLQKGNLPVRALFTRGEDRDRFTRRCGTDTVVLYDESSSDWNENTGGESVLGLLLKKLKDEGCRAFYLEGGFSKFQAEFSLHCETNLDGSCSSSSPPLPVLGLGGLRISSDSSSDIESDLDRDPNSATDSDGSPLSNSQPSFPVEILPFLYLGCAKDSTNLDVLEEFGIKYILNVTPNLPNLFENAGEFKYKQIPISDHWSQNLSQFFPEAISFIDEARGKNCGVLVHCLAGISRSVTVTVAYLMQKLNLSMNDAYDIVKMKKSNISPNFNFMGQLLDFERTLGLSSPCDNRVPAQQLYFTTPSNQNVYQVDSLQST
Voltage-gated potassium channel subunit beta-2 (Rattus norvegicus), sequence (P62483 whole entry, looked up): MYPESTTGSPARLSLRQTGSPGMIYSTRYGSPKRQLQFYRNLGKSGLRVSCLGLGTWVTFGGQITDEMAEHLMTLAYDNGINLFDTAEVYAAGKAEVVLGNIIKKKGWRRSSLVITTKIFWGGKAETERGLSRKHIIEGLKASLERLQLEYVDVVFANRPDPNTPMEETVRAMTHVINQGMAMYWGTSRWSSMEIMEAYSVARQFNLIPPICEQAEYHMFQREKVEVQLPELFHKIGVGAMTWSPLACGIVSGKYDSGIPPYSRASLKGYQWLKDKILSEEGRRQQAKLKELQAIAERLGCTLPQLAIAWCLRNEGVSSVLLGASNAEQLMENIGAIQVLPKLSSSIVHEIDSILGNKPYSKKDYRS
Alpha-2C adrenergic receptor (Homo sapiens), sequence (P18825 whole entry, looked up): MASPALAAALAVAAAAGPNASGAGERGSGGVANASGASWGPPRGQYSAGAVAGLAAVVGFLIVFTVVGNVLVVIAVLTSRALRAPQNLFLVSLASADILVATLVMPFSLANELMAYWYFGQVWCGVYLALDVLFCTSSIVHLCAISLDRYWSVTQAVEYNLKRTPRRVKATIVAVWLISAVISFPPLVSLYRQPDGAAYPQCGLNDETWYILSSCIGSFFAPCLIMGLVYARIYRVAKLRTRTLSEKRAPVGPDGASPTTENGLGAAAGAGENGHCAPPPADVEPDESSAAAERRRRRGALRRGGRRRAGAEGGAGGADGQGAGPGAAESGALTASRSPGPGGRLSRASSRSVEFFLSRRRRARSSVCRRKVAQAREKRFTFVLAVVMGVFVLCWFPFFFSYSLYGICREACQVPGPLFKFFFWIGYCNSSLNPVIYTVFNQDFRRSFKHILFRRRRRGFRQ

| SMILES | cell count [1] | inhibition [1] | inhibition [2] | nuclei count [2] [%] | z-score [3, 11] | z-score [3, 12] | z-score [3, 13] | inhibition [4] | fluorescence slope [5] | NADPH fluorescence slope [6] | slope [7] | outcome [8] | inhibition [9] | z-score ([3]; measured here: cell density z-score, cells stimulated with TPA for 15 min) | z-score ([3]; measured here: nuclear c-Myc green intensity z-score, cells stimulated with TPA for 15 min) | z-score ([3]; measured here: nuclear pErk red intensity z-score, stronger effect = higher value, cells stimulated with TPA for 15 min) | fluorescence slope [10] |
| --- | --- | --- | --- | --- | --- | --- | --- | --- | --- | --- | --- | --- | --- | --- | --- | --- | --- |
| COc1ccc(-n2c(SC)nc3ccccc3c2=O)cc1 | 594 | -3.7% (inactive) | -93.7% (inactive) | 134 | -0.0992 | -1.67 | -0.0859 | 4.25% (inactive) | -0.492 (inactive) | -0.000141 (inactive) | 0.00471 (inactive) | inactive | 12.5% (inactive) | – | – | – | – |
| O=C1NCCN2CCCC12 (centres undefined) | 549 | -10.8% (inactive) | -50.9% (inactive) | 158 | -1.06 | -1.18 | 1.73 | -0.608% (inactive) | -0.497 (inactive) | -0.000122 (inactive) | 0.00514 (inactive) | inactive | 13.6% (inactive) | – | – | – | – |
| COC(=O)C(O)(c1c[nH]c2ccccc12)C(F)(F)F (centres undefined) | 466 | -0.7% (inactive) | -19.2% (inactive) | 112 | 0.726 | 0.429 | -1.12 | -5.26% (inactive) | -0.373 (inactive) | 1.2e-05 (inactive) | 0.00556 (inactive) | inactive | -11.1% (inactive) | – | – | – | – |
| O=C(Nc1ccncc1)c1c(O)c2ccccc2n(Cc2ccccc2)c1=O | 544 | -4.5% [at 2 µM, stronger effect = higher value, 0% TNFa-plus-vehicle, 100% no-TNFa wells] (inactive) | -23.1% (inactive) | 145 | – | – | – | 10.5% [cells stimulated with TPA for 15 min] (inactive) | -0.32 (inactive) | 2.5e-05 (inactive) | 0.00467 (inactive) | inactive [screened at 20 µM (by protocol)] | 30.8% (inactive) | -0.126 | -1.62 | -0.473 | – |
| CCCCCCn1c(O)c(C(C)=NC)c(=O)[nH]c1=O | 556 | -6.2% (inactive) | -77.6% (inactive) | 162 | 0.993 | -1.06 | 1.3 | -0.608% (inactive) | -0.503 (inactive) | -6.1e-05 (inactive) | 0.00581 (inactive) | inactive | -6.02% (inactive) | – | – | – | – |
| CCOc1ccccc1-n1c(O)c(C=Nc2ccc(N(CC)CC)cc2)c(=O)[nH]c1=O | 588 | -15.7% (inactive) | -43.1% (inactive) | 85.2 | 2.24 | -1.62 | -0.873 | 6.04% (inactive) | -0.43 (inactive) | -9.6e-06 (inactive) | 0.0078 (inactive) | inactive | 7.21% (inactive) | – | – | – | – |
| CCCSP1(=S)NCCCO1 (centres undefined) | 455 | -11.8% (inactive) | -157% (inactive) | 122 | 0.345 | -0.499 | -0.356 | -2.07% (inactive) | -0.54 (inactive) | -7.2e-05 (inactive) | 0.00464 (inactive) | inactive | 20.8% (inactive) | – | – | – | – |
| O=c1[nH]c(=O)n(Cc2ccccc2)c(O)c1C=NCCN1CCOCC1 | 639 | -25.9% (inactive) | -59.7% (inactive) | 156 | 0.666 | -2.11 | 2.73 | 2.71% (inactive) | -0.393 (inactive) | -1.2e-06 (inactive) | 0.00558 (inactive) | inactive | 0.831% (inactive) | – | – | – | – |
| CNC(=O)N(C)c1nnc(C(C)(C)C)s1 | 642 | -6.4% (inactive) | -26% (inactive) | 73.8 | -3.07 | 0.0042 | -1.4 | 11.9% (inactive) | -0.502 (inactive) | -9.9e-05 (inactive) | – | inactive | 119% (active) | – | – | – | 0.00657 (inactive) |
| O=C(CN1CCN(CCO)CC1)Nc1ccc(Cl)cc1C(=O)c1ccccc1 | 431 | -4% (inactive) | -88.6% (inactive) | 154 | 0.92 | -0.897 | 0.82 | 11.9% (inactive) | -0.465 (inactive) | -0.000121 (inactive) | – | inactive | 12% (inactive) | – | – | – | 0.00435 (inactive) |
| CC1(c2ccccc2)NCCN2C(=O)CSC21 (centres undefined) | 632 | 2.3% (inactive) | 32.4% (inactive) | 147 | 1.05 | -0.953 | -0.166 | 1.12% (inactive) | -0.477 (inactive) | -6.1e-05 (inactive) | – | inactive | 8.43% (inactive) | – | – | – | 0.00532 (inactive) |
| COC(=O)C(O)(c1ccc(NC(=O)c2ccco2)c(OC)c1)C(F)(F)F (centres undefined) | 569 | 3.2% (inactive) | 1% (inactive) | 152 | -0.555 | 0.637 | 1.11 | -3.97% (inactive) | -0.43 (inactive) | -5.3e-05 (inactive) | – | inactive | 0.634% (inactive) | – | – | – | 0.00513 (inactive) |
| O=C(c1ccco1)C12CN3CN(CN(C3)C1)C2 | 403 | -7% (inactive) | -98.3% (inactive) | 165 | -0.216 | 0.212 | 0.209 | 17.4% (inactive) | -0.431 (inactive) | -0.000115 (inactive) | – | inactive | -4.37% (inactive) | – | – | – | 0.00486 (inactive) |
